Assay results published in the supplement of paper PMC12632987.
In all, about 4,500 sequences were measured (“median log2 fold change of GCK-ALFA target abundance (FLAG IP / Myc IP barcode read proportion)”: median about 0.078, lowest 2% from about -0.6 on). The full list was thinned out, with the lowest values kept by preference.

B1: GBRAP_160_4202 (protein)
chain: EEKVKKIIEELKEETEEVIKLLDEVSVEEAAVFAEVEFGSVLMLAVELGIENDEILDVIDEAGDKIVKYLKENKDASVEELKKKIKEITEEAIKKIKELA
B2: GBRAP_39_5664 (protein)
chain: EEDEENELLFEYYLAKAEGYRIKEGISDEELIERGKELLKAIAKEHPEIKELVEELLKEVDKGDEDVGLAAAGIALDYLEGLPIEEIKEHLEKLLKYVKK
B3: GBRAP_184_5111 (protein)
chain: KLLEETIKANNKEELEKKLTEVVEKAVKEKADLLVIVEIPNLTPEMAEIIMDKVAKAKEAGIKNVLVEIVSDNLSDEVIDTIDKKAKEYGLTNVVLAMKE
B4: GBRAP_153_3948 (protein)
chain: SMESKEKLEKAKKLIEKIKKSEDPTEYIKELAKLLASMNLEERLEVAKEFNSLSEETVYKIFLTLATEEGFSVEELLELTTELNEEQQAAALKAIVEAQK
B5: GBRAP_39_5630 (protein)
chain: EEEEELELLESLAEADLAKREVETGLPAEELYAELLARAREAAADDPELLALIERLAALAEEHGPEARERLAAAMAAYLAGLPKEDIKRLLTALIEELEA
B6: GBRAP_48_5830 (protein)
chain: MKIDLEKLEALVKETVEEMKELYEEAKKEGLSDEDILKMIKAELGDLALELEEEGYTKAADYLLERENRDELAKKLLELFKEGKYEEAYEYLLKKLKEAE
B7: GBRAP_160_4619 (protein)
chain: SEKVEELKKFVEEEFEETKEMIVGQTPEERAAIVDVTIGEIILEAEELEVVSDETLDEIDEIGDELVETILANPDLTDEEIKALIDEAREKIIALIEKDE
B8: GBRAP_160_4617 (protein)
chain: SSKIEELKKFVKEEFEEAKEMIEGETPEQRAAIVDVTIGEIILEAEELEVVSDESLEKIDEIGDELVETILENPDLTEEEVKELIDEAEKKIIEIIEEDE
B9: GBRAP_53_6397 (protein)
chain: SAATIAALLAELRALIAEVDADPTLDPEEVAARAGELLRAAVAAGAPAAELTALARELAAAVAARGLGVEVGTRLAATAAAAGAEEVAAVFTEAAVEDLE
B10: GBRAP_26_5497 (protein)
chain: FLEEILEELRREIKEILKDESPELQAAVIATAEDLLLEADEEIEENAEDEEKIKEAIEKAVEEMRKELERFGLSEEKIEKIVEALRRALEKVAERIKEEA
B11: GBRAP_52_5995 (protein)
chain: SAARIEAVAREIVALVLAGDREGARALIRKAFRELSDEEIVEMVRLATRLLMEDPRATDEDIRTFIDLVLDTAEEEGLDEETIADIIGAIATAIKEAELK
B12: GBRAP_125_3094 (protein)
chain: EEEALLAALRRLALALGFSEEEAEELAELAARSSLRQTLYALFAAEGYEELADLVEKLTEEQAREALLRLAAWLDAHPDASREEVVARAREIAEELLAAA
B13: GBRAP_160_4419 (protein)
chain: DELIEEVDELLDETEELVVELVEEGKREEAIAALRVGAGEILLLLDEDESVSEETEEKVDKILDETIKKFEENKDASPEEVRELLDKAREEILAVLKEGS
B14: GBRAP_137_3646 (protein)
chain: PNVTITKETIDDLVEINIEFDDPEKAEEAAELIRDVAHEHGALAVSIEINEDGTLEATIWVPKDKAQALIDALVTRLRTELGANVTVIDKDTGETTVVKA
B15: GBRAP_137_3669 (protein)
chain: MIEAEIELENGLAFARITVEGSKEELERAAEIAEDIAGEIPNLAVSVELSEDGTLVIDVFGTKEDVLKFLKELAKRLNKTVKVKTKNLETGEEKEEVIEP
B16: GBRAP_125_3101 (protein)
chain: MEEELLEALKRFALALGFSEEDAEEAAELAKKFSLKQTLIALLLAEGEEELAELVEKLTEEEAKEVLLKLDEYLKKNPNASKEEVLKKFKELVEEALKAS
B17: GBRAP_125_3103 (protein)
chain: EEEELLEALKALALALGFSEEDAEEAAELARRFSLKNTLIAILLAEGEEELAELVEKLTEEQAKEVLKKLAEWLKENPNASKEEVIKKLKELVEEALKKA
B18: GBRAP_125_3104 (protein)
chain: SEEELLEDLKALALALGFSEEDAEEAARLAAEFSLKNTLIAILLAEGEEELAELVEKLTEEQAKEVLKKLAEYLKKHPNATKEEVIEKFKELVEEALAKS
B19: GBRAP_125_3102 (protein)
chain: EEEELLEALRRLALALGFSEEEAEEAARLAREFSLRQTLIALLLAEGEEELAELVEKLTEEQAKEVLRRLAEYLEAHPDATREEVVAKLRELVEEALAAA
B20: GBRAP_184_5289 (protein)
chain: MVEEVVIEAENAEEAIKKIKEAAEKAKKEGKKLRLYLFLKNVDVEGFKKIAELLKELKEEGIIEDAIVEILDERTEEETDKFVEIADKAGIRLVIALSDE
B21: GBRAP_128_3375 (protein)
chain: VNEEFLKEIEELVEKMLESSVEEVRELTKKIVELLSKASLEEQEAAVEIILEKLPEFSVEKLEAIADVLREERKKASPELQELLADVEVEALNEAEEKEE
B22: GBRAP_184_5038 (protein)
chain: AIKEVTIEAKDLEELKAKLAELEEEMKNFKGDLIVHVKSPKFTKEMVEELMSTLKNMLDKGYISSATVGLDGEMTEEVVDLAVKLADEAGIKVVLALDEE
B23: GBRAP_11_2726 (protein)
chain: RKETILKFAKEAEALAKEIEKLIKEGPTKEGLEKLAKKAKALYEAAKKAGLPEDIVETLKIAAELLKEAIADPKNAEKYLREAAAAFRVAAGLLLLEAEE
B24: GBRAP_14_3852 (protein)
chain: IEELIKAVEETAKETKEMAKEVLPEHAEEVNKKIEELAKKIIKKIKEENLNKEEVAELMDEFAEELAKFIKEKGFANETEIAAIRATILNEAALKLDEIE
B25: GBRAP_150_3939 (protein)
chain: DLEELLLLAQGIETDLELALEPGFDKLKLAERALELAKDIAKESDEELKKLAEELIKLLEEAIKAIKAGAEEKEIQKLLEEALRKARELIEEIEKKIEEE
B26: GBRAP_9_7172 (protein)
chain: LKAAAAAAIAELREARDFILEIAPEAAAGAVDAAFDALIAALEAARADPTVTPEQFEATLAAGFAAIRAAAAAHLSPEVAAAVETEMLTVRDIADEKLDE
B27: GBRAP_95_7026 (protein)
chain: EDDQLLVDSLTEVLETYVDLGDEERAREAARRLVRALRENGILPLPKSISVEAAKLILEVALEELDLEELEALAKQLIEATKDEEVRKYAEAKIAEKRAR
B28: GBRAP_52_6042 (protein)
chain: MEERMRELAEEILALYLEGREEEARKLIREAVETLSEEELKLLGEALAELAREAPPEHLDAYMQAAFDLADALEEAGYDEVLADDLEARVAAAAVENLKR
B29: GBRAP_52_6034 (protein)
chain: MRERMRRLAEEAVALALAGDEEGAKALIKEAVETLSEEELKLLGEELARLAREAAPEDLDAIMEVAFWLADALIEAGYDEVFADDLEARVARAAVENLQA
B30: GBRAP_52_6035 (protein)
chain: MEERMRELARRIVELLLAGREEEARRLIREAVETLSEEELKLLGEELARLAREAAPEDLDAIMEAAFLLADALEEGGYDEVLADDLLARVAAAAVANLQA

Each binder was assayed against GABARAP, O95166 (assay: median log2 fold change of GCK-ALFA target abundance (FLAG IP / Myc IP barcode read proportion) (log2 ratio); each designed protein is fused to an ALFA-tag nanobody in HEK293 cells to bring the named protein to FLAG-tagged glucokinase (GCK); Myc marks an untargeted standard; higher = target protein stabilised (more abundant)). Conditions: target protein: 3xFLAG-MCP-GCK-ALFA reporter; HEK293 landing pad (RPLP).
In short: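 Binders fused to an ALFA nanobody were recombined as a library into HEK293 landing-pad cells, which were induced with 2 μg mL^−1 doxycycline and then transfected to express a FLAG-tagged target and a Myc-tagged standard. After 48 h, circular RNA barcodes recovered by anti-FLAG and anti-Myc immunoprecipitation of lysates were reverse transcribed, amplified and sequenced. Each binder's target abundance is the median log2 ratio of FLAG to Myc barcode read proportions, from barcodes present at ≥10^−7 in both replicates, binders carrying ≥3 barcodes per replicate, a 10^−6 pseudocount and pooled replicates.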

GABARAP, O95166, sequence (O95166 whole entry, the tested form may be a part): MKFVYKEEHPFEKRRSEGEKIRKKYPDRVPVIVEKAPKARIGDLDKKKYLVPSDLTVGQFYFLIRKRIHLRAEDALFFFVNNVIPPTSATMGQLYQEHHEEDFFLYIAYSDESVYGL

| Binder | median log2 fold change |
| --- | --- |
| B1 | -0.374 |
| B2 | 0.132 |
| B3 | 0.326 |
| B4 | 0.294 |
| B5 | 0.159 |
| B6 | 0.224 |
| B7 | -0.678 |
| B8 | -0.294 |
| B9 | 0.226 |
| B10 | 0.312 |
| B11 | -0.964 |
| B12 | 0.075 |
| B13 | -0.0618 |
| B14 | -0.0128 |
| B15 | 0.0022 |
| B16 | -0.382 |
| B17 | -1.16 |
| B18 | -0.801 |
| B19 | -0.364 |
| B20 | -0.121 |
| B21 | 0.132 |
| B22 | 0.0979 |
| B23 | 0.0545 |
| B24 | 0.15 |
| B25 | 0.139 |
| B26 | -0.00921 |
| B27 | 0.182 |
| B28 | -0.435 |
| B29 | -0.573 |
| B30 | -0.612 |
